Assay outcomes deposited in PubChem BioAssay by National Center for Advancing Translational Sciences (NCATS).
Only some compounds are listed: those with a hit (about 2.2% of all), similar ones and a draw of the others.
PI4K2A block – qHTS for small molecular inhibitors of PI4K2A; activity change, negative = inhibition, % at 76.9 µM; Phosphatidylinositol 4-kinase type 2-alpha (Homo sapiens), Q9BTU6; actives 0.13% (n = 420,000); purified PI4K2A, ADP-Glo luminescence, 1 h; active compounds read low; in the data active = activity change below about -50%; inconclusive = mostly about -30% to -49%;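 also: -100% = wells without enzyme as full effect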
Target sequence (Q9BTU6 whole entry, looked up): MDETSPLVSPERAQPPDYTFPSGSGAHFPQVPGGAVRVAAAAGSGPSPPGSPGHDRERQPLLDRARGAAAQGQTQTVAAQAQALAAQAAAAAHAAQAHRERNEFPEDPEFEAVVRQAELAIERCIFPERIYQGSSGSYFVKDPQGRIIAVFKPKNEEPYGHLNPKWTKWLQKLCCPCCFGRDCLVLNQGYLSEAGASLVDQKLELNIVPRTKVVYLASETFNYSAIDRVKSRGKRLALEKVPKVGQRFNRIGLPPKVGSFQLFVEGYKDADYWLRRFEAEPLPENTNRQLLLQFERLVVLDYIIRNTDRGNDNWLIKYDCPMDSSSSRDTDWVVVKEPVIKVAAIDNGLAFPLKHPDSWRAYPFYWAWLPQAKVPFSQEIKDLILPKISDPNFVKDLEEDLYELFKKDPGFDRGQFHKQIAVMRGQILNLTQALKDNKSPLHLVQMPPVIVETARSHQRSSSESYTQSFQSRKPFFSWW
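Compounds are screened against recombinant PI4K2A using PI as substrate and ATP, the latter dispensed at 300 microM. Reactions run one hour at ambient temperature before ADP-Glo detection; full inhibition defined by wells lacking enzyme.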
miR-21 reporter – qHTS Assay for Modulators of miRNAs and/orActivators of miR-21; HeLa miR-21 FLuc reporter, luciferase, 48 h; Potency, µM (series often up to 38.3 µM), without a hit: at the highest dose activity change, positive = activation, most hits filed as activators; 340,000 tested, under 10 active;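 also: % of control where 0% means no effect; miR-21 action dims this reporter so a rising signal means less miR-21 action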
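HeLa cells stably expressing CMV-driven firefly luciferase with a downstream miR-21 binding sequence, endogenously expressing miR-21, were treated with titrations (up to about 40uM final) for 48 hours at 37 degree Celsius. Luciferase luminescence was read after lysis.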
A549 tox – Nrf2 qHTS screen for inhibitors: counterscreen for cytotoxicity. A549 ARE-Fluc cells, CellTiter-Fluor viability, 18-24 h. Potency, µM (doses to about 46 µM), without a hit: top-dose activity change, negative = cytotoxicity, most hits filed as inhibitors. actives 0.16% (n = 390,000). AID 504648, 2011; also: potency is read from the fitted curve at half-maximal effect; % is scaled to controls: 0 for no effect and ±100 for the full control effect
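Cytotoxicity counterscreen: CellTiter-Fluor fluorescence was measured in A549 ARE_Fluc cells after 18-24 h of compound exposure in a concentration series. The subsequent BugLite luminescent read reports ARE-luciferase activity.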
Nrf2 ARE act – qHTS of Nrf2 Activators. AREc32 ARE-luciferase reporter (MCF7-derived line), luminescence, 24 h. Potency, µM (doses to about 46.1 µM), inactives show top-dose activation, usual class: activators. actives 0.31% (n = 410,000); also: potency is read from the fitted curve at half-maximal effect; % of control where 0% means no effect; nearly all actives have a fitted effect of over 65% in size
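ARE activation measured as luciferase luminescence (Steady-Glo, 30 min RT) in AREc32_Fluc cells after 24 hr compound exposure at 37 deg C, 5% CO2; cells seeded overnight at 1000/well in OPTI-MEM, 5% FBS.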
GALK inhibitor – qHTS Assay for Inhibitors of Human Galactokinase (GALK) | P51570 | Purified GALK, Kinase-Glo residual ATP luminescence | Potency, µM (top dose mostly 57.5 µM), without a hit: at the top dose activity change, negative = inhibition, actives largely listed as inhibitors | actives 0.007% (n = 270,000); also: potency is read from the fitted curve at half-maximal effect; % is scaled to controls: 0 for no effect and ±100 for the full control effect
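ATP-depletion format; final 35 uM ATP, 100 uM D-galactose, 5 nM enzyme; pH 8.0 HEPES/Mg2+ buffer; 60 min RT; luminescence read 10 min after detection reagent.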
Nrf2 inh – Nrf2 qHTS screen for inhibitors. actives 2.1% (n = 360,000). A549 ARE-Fluc reporter, luciferase luminescence, 18-24 h. Potency, µM (highest dose often 46 µM), inactives show at the top dose activity change, negative = inhibition, hits mostly inhibitors; also: potency is read from the fitted curve at half-maximal effect; % is scaled to controls: 0 for no effect and ±100 for the full control effect; nearly all actives have a fitted effect of over 60% in size
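Two sequential reads on A549 ARE_Fluc cells exposed to compound for 18-24 h: a CellTiter-Fluor fluorescence read for viability, then a luciferase luminescence read for Nrf2/ARE activity.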
Numbers without * were called inactive. Unless noted, calls follow the shape of the dose curve; as a rule, active = well fitted curve in the direction sought with a large enough effect; inconclusive = small, poorly fitted or top-dose-only effect, or another doubt; inactive = no such curve, though single readings can be large; an effect the other way counts as inactive or inconclusive.

Screening Cc1csc(N=Nc2ccc(N(C)C)cc2)[n+]1[O-] returned PI4K2A block -79.0* and Nrf2 ARE act 0.0%.
COc1cccc(/C=N/Nc2snc(SC)c2C#N)c1 was read as PI4K2A block -5.6, miR-21 reporter -25.3%, A549 tox -1.2%, Nrf2 ARE act 11.7%, GALK inhibitor -2.5% and Nrf2 inh inconclusive.
`S=C(Nc1ccc(Nc2ccccc2)cc1)NC1CCCCCC1` gave PI4K2A block 2.4, miR-21 reporter 27.0%, A549 tox inconclusive, Nrf2 ARE act 4.1%, GALK inhibitor 0.8% and Nrf2 inh 18.4µM*.
CCOc1cc(CNCc2ccc(C(=O)O)cc2)ccc1OC was read as PI4K2A block -0.5, miR-21 reporter 0.0%, A549 tox -0.8%, Nrf2 ARE act -1.2%, GALK inhibitor 1.0% and Nrf2 inh 6.5%.
Screening O=C(CSc1nnc(COc2ccccc2)n1-c1ccccc1)Nc1ccc(S(=O)(=O)Nc2nccs2)cc1 returned PI4K2A block 4.2.
For Cc1ccc(-n2nc3c(=O)n(C(C)C(=O)NCCCc4ccccc4)nc(C)c3c2C)cc1 (stereo not drawn) the results were PI4K2A block 0.4, miR-21 reporter 24.1%, A549 tox 20.6µM*, Nrf2 ARE act 0.0%, GALK inhibitor 8.5% and Nrf2 inh 10.3µM*.
O=C(COc1ccc(Cl)cc1Cl)Nc1ccccn1 was read as PI4K2A block -74.8*, miR-21 reporter inconclusive, A549 tox -0.2%, Nrf2 ARE act 3.1%, GALK inhibitor 7.8% and Nrf2 inh inconclusive.
Screening COc1cccc(C2CC(c3ccc(Br)cc3)=NN2C(=O)c2ccncc2)c1OC (stereo not drawn) returned PI4K2A block -1.6, miR-21 reporter 0.5%, A549 tox -15.1%, Nrf2 ARE act 3.4%, GALK inhibitor -3.5% and Nrf2 inh 18.4µM*.
For COc1ccc(/C=N/Nc2snc(SC)c2C#N)cc1OC the results were PI4K2A block -53.6*, miR-21 reporter -40.7%, A549 tox -6.6%, Nrf2 ARE act 10.4%, GALK inhibitor 0.4% and Nrf2 inh inconclusive.
`COc1ccc(-c2noc(CSc3nc4ccccc4[nH]3)n2)cc1OC` gave PI4K2A block -6.9, miR-21 reporter 25.2%, A549 tox -10.8%, Nrf2 ARE act 0.8% and Nrf2 inh 20.6µM*.
`CCN[C@@H]1C[C@H](N)[C@@H](OC2OC(CN)=CCC2N)[C@H](O)[C@H]1O[C@H]1OC[C@](C)(O)[C@H](NC)[C@H]1O` (stereo partly drawn) gave PI4K2A block inactive.
For Cc1ccc(C)c(Oc2cc(NC(=O)CCCn3nc(C)c([N+](=O)[O-])c3C)cc([N+](=O)[O-])c2)c1 the results were PI4K2A block 13.5, miR-21 reporter -9.9%, A549 tox inconclusive, Nrf2 ARE act 3.4%, GALK inhibitor -0.9% and Nrf2 inh 23.1µM*.
COC(=O)[C@]12C[C@H](CC(=O)N3CCN(C(=O)C4CC4)CC3)C(=O)N(CCc3ccc(OC)c(OC)c3)C1=C[C@H](COCc1ccccc1)O[C@@H]2C was read as PI4K2A block -0.6.
`COc1ccccc1NS(=O)(=O)c1ccc(C(=O)N2CCCCCC2)cc1` gave PI4K2A block -5.7, A549 tox -10.4%, Nrf2 ARE act 1.7% and Nrf2 inh 10.3µM*.
CN(C)/C=N/C1=C(C#N)C(c2cccs2)c2ccc3ccccc3c2O1 (stereo not drawn) was read as PI4K2A block -10.8, miR-21 reporter -16.9%, A549 tox inconclusive, Nrf2 ARE act 8.91µM*, GALK inhibitor -0.6% and Nrf2 inh inconclusive.
For COc1cccc(N2CCN(S(=O)(=O)c3ccc4[nH]c5c(c4c3)CCCC5)CC2)c1 the results were PI4K2A block -2.3, miR-21 reporter 4.7%, A549 tox 0.2%, Nrf2 ARE act 3.8% and Nrf2 inh inconclusive.
